The source of these data is PubChem BioAssay (NCATS).

Assay [1] has as its target Mitogen-activated protein kinase 10 (Mus musculus) (UniProt Q61831). Nature of the assay: JNK3 AlphaScreen Assay (AID 530; active means well fitted curve in either direction with a large enough effect, not every such curve was filed as active;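 further: kinase came from lysate of stimulated human HepG2 cells; signal reports phosphorylation of biotinylated GST-cJun 1-79 at Ser73 with 10 µM ATP; series mostly up to about 57 µM; on the % scale 0 is the no-effect control and ±100 the full control effect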). The method in brief:
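Pre-activated (IL-1β/TNFα) JNK3 in HepG2 lysates phosphorylates biotin-GST-cJun(1-79), 10 uM ATP; anti-phospho-cJun(Ser73) AlphaScreen read at room temperature, pH 7.6 Tris buffer. Compounds pre-incubated 15 min as titrations.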

In assay [2] the target is Cytochrome P450 3A4 (Homo sapiens) (UniProt P08684). The assay is described as follows: qHTS Assay for Inhibitors and Substrates of Cytochrome P450 3A4 (AID 884). Further: series mostly up to about 57 µM; on the % scale 0 is the no-effect control and ±100 the full control effect; nearly all actives have a fitted effect of over 50% in size. The essentials: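 20 nM human CYP3A4 with 25 uM Luciferin-PPXE (at KM) in 200 mM KPO4, preincubated 10 min with compound; NADPH regeneration started a 60 min RT reaction. Luciferin detected by luminescence, normalized to 57 uM ketoconazole as full inhibition.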
Sequence of Cytochrome P450 3A4 (Homo sapiens) (P08684 whole entry, looked up): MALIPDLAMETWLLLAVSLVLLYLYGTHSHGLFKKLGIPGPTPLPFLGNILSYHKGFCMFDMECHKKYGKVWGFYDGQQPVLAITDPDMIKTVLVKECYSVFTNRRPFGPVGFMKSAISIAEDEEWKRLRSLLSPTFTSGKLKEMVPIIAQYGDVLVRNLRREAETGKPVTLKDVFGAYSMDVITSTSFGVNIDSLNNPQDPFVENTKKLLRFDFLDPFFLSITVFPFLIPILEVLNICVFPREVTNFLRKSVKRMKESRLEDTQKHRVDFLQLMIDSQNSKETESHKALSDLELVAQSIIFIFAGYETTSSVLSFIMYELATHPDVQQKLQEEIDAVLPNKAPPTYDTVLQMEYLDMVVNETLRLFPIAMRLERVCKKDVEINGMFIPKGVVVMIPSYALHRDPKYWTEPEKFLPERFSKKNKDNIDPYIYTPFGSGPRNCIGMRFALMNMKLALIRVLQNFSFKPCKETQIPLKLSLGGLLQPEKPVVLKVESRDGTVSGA
On the technique in general: qHTS replaces the single test concentration by a dilution series.

Assay [3] is described as follows: Cell Viability - LYMP2-001 (AID 921).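 Further: series mostly up to about 92 µM; cells exposed to compound for 24 h at 37 °C; 0% = DMSO only and full inhibition = tetraoctylammonium bromide control wells; nearly all actives have a fitted effect of over 70% in size.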 The method in brief: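 Steps: seed 2500 lymphoblastoid cells/well; 5 hr, 37 C; add compound; 24 hr, 37 C; CellTiter-Glo reagent, 30 min room temperature; read luminescence. Concentration-response modeled by Hill equation for AC50.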
Assay [4] deals with Bile acid receptor (Homo sapiens) (UniProt Q96RI1). Nature of the assay: qHTS assay for small molecule antagonists of farnesoid X receptor signaling (AID 588526; calls by dose curve; further: on the % scale 0 is the no-effect control and ±100 the full control effect). The method in brief:
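Antagonist mode: titrated compounds tested against chenodeoxycholic acid stimulation (normalized to 50 uM CDCA and DMSO) in GeneBLAzer HEK293T cells for 16 h. Beta-lactamase read by CCF4 fluorescence; IC50 from Hill fits.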

Assay [5] addresses Glucocorticoid receptor (Homo sapiens) (UniProt P04150). Nature of the assay: qHTS assay for small molecule antagonists of glucocorticoid receptor signaling (AID 588533; active means well fitted inhibition curve with a large enough effect in the signal ratio, with a control signal flat, not every such curve was filed as active; the % refers to the signal ratio;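 further: cells stimulated with 2 nM dexamethasone as agonist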; further: potency means the concentration at half of the fitted maximal effect). The essentials: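 Antagonist-mode qHTS: compound titrations added to GRE-bla HeLa cells, then dexamethasone 2 nM final; 18 h, 37 C. CCF4 FRET fluorescence normalized to dexamethasone and DMSO; IC50 from Hill fit.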

The nature of assay [6]: qHTS assay for small molecule antagonists of peroxisome proliferator-activated receptor delta signaling (AID 588535; active means well fitted inhibition curve with a large enough effect in the signal ratio, with a control signal flat, not every such curve was filed as active; the % refers to the signal ratio;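 on max response: cells co-treated with a PPAR-delta agonist as stimulator during compound exposure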). Conditions: HEK293T PPARd-UAS-bla, beta-lactamase FRET ratio, 18 h; 460 nm channel. The method in brief:
(§1)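 Antagonist-mode beta-lactamase reporter (GeneBLAzer PPAR-delta-UAS-bla) in HEK293T cells, 2% charcoal/dextran FBS, 4000 cells/well. Compound titrations, 18 h at 37 C; CCF4 ratio read, IC50 and efficacy from Hill fits.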

Assay [7] deals with Peroxisome proliferator-activated receptor delta (Homo sapiens) (UniProt Q03181). The description is as above. The method in brief:
as §1

In assay [8] the target is Thyroid hormone receptor beta (Homo sapiens) (UniProt P10828). The assay is described as follows: qHTS assay for small molecule agonists of thyroid hormone receptor beta signaling (AID 588545; calls by dose curve;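 further: 0% = DMSO only and 100% = 10 nM T3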). The essentials:
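Stimulation of a TR-driven beta-lactamase reporter was quantified in GripTite HEK 293 cells. Compound series ran for 18 hrs; curves were normalized to T3 and DMSO controls and fitted to yield EC50.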

Assay [9] in a line: qHTS assay for small molecule agonists of the antioxidant response element (ARE) signaling pathway (AID 651741; active means well fitted activation curve with a large enough effect in the signal ratio; the % refers to the signal ratio; further: potency means the concentration at half of the fitted maximal effect; on activation: % of control where 0% means no effect). The essentials: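 CellSensor ARE-bla HepG2 cells (2,000/well) carrying ARE-driven beta-lactamase, exposed 16 h at 37 C. LiveBLAzer B/G FRET substrate added for 2 h at room temperature; fluorescence intensity read.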
A short description of assay [10]: qHTS assay for small molecule activators of the nuclear factor-kappa B (NF-kB) signaling pathway (AID 651749; active means well fitted activation curve with a large enough effect in the signal ratio; the % refers to the signal ratio; further: series mostly up to about 77 µM; % of control where 0% means no effect). Conditions: NF-kB-bla ME-180 cells, beta-lactamase FRET ratio, 16 h; stronger effect = higher value. The essentials: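 NF-kB-bla ME-180 cells carrying a beta-lactamase reporter under an NF-kB response element, 2,000 cells/well, exposed to compound for 16 hr at 37C; FRET-based beta-lactamase fluorescence read-out of pathway activation.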

The nature of assay [11]: qHTS assay to identify small molecules that stimulate interleukin-8 (IL-8) secretion (AID 651758; active means well fitted activation curve with a large enough effect in the signal ratio; the % refers to the signal ratio; further: potency means the concentration at half of the fitted maximal effect; on activation: 0% is about no effect). The method in brief:
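THP-1 cells (2000/well) exposed to compound 16 h at 37 C; secreted IL-8 then detected by HTRF with cryptate- and XL665-labelled anti-IL-8 antibody pair after 1-3 h at room temperature.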

For assay [12], the target named is Peroxisome proliferator-activated receptor alpha (Homo sapiens) (UniProt Q07869). The assay is described as follows: qHTS assay for small molecule agonists of the peroxisome proliferator-activated receptor alpha (PPARalpha) signaling pathway (AID 651778). Further: % of control where 0% means no effect. The following applies: PathHunter PPARalpha complementation, chemiluminescence, 6 h; max response: stronger effect = higher value. The method in brief:
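Enzyme-fragment complementation assay in which ligand-bound PPARalpha translocates and forms an active enzyme that generates chemiluminescence. Cells were plated overnight, exposed to compound for 6 hr at 37 C, and then given detection reagent for 60 min at room temperature.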

The nature of assay [13]: qHTS assay for cell viability of HEK293 cells (AID 743288). Further: on the % scale 0 is the no-effect control and ±100 the full control effect; nearly all actives have a fitted effect of over 50% in size. The following applies: ATP luminescence (CellTiter-Glo), 18 h; max response: stronger effect = lower value. The essentials: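 HEK293 parental, 2,000 cells/well; ≥5 h pre-incubation 37 C; pintool compound addition; 18 h, 37 C; CellTiter-Glo 30 min RT; luminescence read.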
Assay [14] is described as follows: Cell Viability - LYMP2-013 (AID 970).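 Further: series mostly up to about 92 µM; cells exposed to compound for 24 h at 37 °C; 0% = DMSO only and full inhibition = tetraoctylammonium bromide control; nearly all actives have a fitted effect of over 55% in size.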 The method in brief: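 Human lymphoblastoid LYMP2-013 cells, 2500/well, treated 24 h at 37 C in complete medium; viability as intracellular ATP by CellTiter-Glo luminescence after 30 min. AC50 from Hill fits of qHTS concentration-response.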
A short description of assay [15]: Cell Viability - LYMP2-014 (AID 983).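 Further: cells exposed to compound for 24 h at 37 °C; nearly all actives have a fitted effect of over 50% in size.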 Further: potency means the concentration at half of the fitted maximal effect. The method in brief: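 LYMP2-014 human lymphoblastoid cells, 2500/well, treated 24 h at 37 C in complete medium; viability by CellTiter-Glo ATP luminescence after 30 min at room temperature. AC50 from Hill fits of qHTS concentration-response; tetraoctylammonium bromide positive control.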
A short description of assay [16]: Cell Viability - LYMP2-016 (AID 984).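 Further: cells exposed to compound for 24 hours at 37 °C; on the % scale 0 is the no-effect control and ±100 the full control effect; nearly all actives have a fitted effect of over 55% in size.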 The essentials:
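Cells were seeded at 2500 per well and rested 5 hr before a 24 hr compound exposure at 37 C. Viability was then gauged as cellular ATP by luciferase luminescence, with AC50 values fitted to the Hill equation.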

In assay [17] the target is Peroxisome proliferator-activated receptor gamma (Homo sapiens) (UniProt P37231). The assay is described as follows: qHTS assay for small molecule antagonists of peroxisome proliferator-activated receptor gamma signaling (AID 588537; active means well fitted inhibition curve with a large enough effect in the signal ratio, with a control signal flat, not every such curve was filed as active; the % refers to the signal ratio;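 further: reporter cells co-stimulated with 50 nM rosiglitazone agonist during compound treatment; % of control where 0% means no effect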). The essentials:
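PPARγ-UAS-bla HEK293 cells (3000/well) in 1% charcoal/dextran-stripped FBS are treated with compound, then stimulated with 50 nM rosiglitazone for 16 h at 37 °C. Read-out is CCF4 β-lactamase fluorescence after 2 h at RT. IC50 comes from Hill fits normalised to rosiglitazone and DMSO.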

Assay [18] can be described thus: qHTS assay for small molecule disruptors of the mitochondrial membrane potential - 5 hr assay (AID 651755; calls by dose curve; further: on the % scale 0 is the no-effect control and ±100 the full control effect; nearly all actives have a fitted effect of over 40% in size). The essentials:
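HepG2 cells (2,000/well), attached overnight, exposed to compound 5 hr at 37C, then Mito-MPS dye 30 min. Fluorescence read for monomers (490/535 nm) and aggregates (540/590 nm).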

A short description of assay [19]: Cell Viability - BJ (AID 421; calls by dose curve;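 further: potency means the concentration at half of the fitted maximal effect; cells exposed to compound for 40 hours at 37 °C before readout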). Conditions: BJ fibroblast viability, qHTS. The essentials:
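Cytotoxicity as drop in intracellular ATP (CellTiter-Glo, 20 min RT) after 40 hr compound exposure of BJ fibroblasts at 37 °C. Titrations scaled between DMSO and 100 uM tamoxifen, Hill-fitted for AC50.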

Where “and” joins values, the source holds several entries; their conditions need not be identical. Equal values may be shown once. Inconclusive results are not listed. Calls of active or inactive are those of the source. Unless noted, the call rests on the fitted dose curve; in most records, active means well fitted curve in the direction sought with a large enough effect; inconclusive means small, poorly fitted or top-dose-only effect, or another doubt; inactive means no such curve, though single readings can be large; an effect the other way counts as inactive or inconclusive.

Sequence of Peroxisome proliferator-activated receptor gamma (Homo sapiens) (P37231 whole entry, looked up): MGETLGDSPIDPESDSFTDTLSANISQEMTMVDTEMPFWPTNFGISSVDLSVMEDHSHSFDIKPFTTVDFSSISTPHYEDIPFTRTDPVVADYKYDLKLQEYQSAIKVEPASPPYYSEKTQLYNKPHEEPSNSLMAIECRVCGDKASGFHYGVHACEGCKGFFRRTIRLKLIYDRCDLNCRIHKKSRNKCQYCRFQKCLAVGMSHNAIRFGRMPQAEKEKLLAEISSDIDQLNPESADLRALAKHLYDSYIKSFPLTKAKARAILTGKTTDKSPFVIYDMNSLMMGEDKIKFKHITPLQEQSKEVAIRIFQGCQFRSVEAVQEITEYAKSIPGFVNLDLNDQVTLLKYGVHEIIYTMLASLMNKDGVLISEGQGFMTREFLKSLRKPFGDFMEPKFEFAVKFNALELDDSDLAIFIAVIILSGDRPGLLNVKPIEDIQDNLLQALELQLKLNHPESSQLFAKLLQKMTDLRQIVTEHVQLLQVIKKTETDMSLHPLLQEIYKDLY
Sequence of Peroxisome proliferator-activated receptor alpha (Homo sapiens) (Q07869 whole entry, looked up, the tested form may be a part): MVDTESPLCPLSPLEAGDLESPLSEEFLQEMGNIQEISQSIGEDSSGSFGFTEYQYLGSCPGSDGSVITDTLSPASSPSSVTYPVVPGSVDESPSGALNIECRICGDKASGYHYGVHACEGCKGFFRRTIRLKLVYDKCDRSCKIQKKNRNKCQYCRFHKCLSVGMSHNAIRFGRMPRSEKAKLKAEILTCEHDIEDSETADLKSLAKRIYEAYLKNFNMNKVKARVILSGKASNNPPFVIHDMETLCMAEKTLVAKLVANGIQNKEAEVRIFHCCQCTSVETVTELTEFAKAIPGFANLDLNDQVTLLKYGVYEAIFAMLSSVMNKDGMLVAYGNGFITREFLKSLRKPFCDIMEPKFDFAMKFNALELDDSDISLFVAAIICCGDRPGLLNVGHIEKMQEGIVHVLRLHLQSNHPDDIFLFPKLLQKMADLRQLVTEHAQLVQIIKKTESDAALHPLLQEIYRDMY
Sequence of Peroxisome proliferator-activated receptor delta (Homo sapiens) (Q03181 whole entry, looked up): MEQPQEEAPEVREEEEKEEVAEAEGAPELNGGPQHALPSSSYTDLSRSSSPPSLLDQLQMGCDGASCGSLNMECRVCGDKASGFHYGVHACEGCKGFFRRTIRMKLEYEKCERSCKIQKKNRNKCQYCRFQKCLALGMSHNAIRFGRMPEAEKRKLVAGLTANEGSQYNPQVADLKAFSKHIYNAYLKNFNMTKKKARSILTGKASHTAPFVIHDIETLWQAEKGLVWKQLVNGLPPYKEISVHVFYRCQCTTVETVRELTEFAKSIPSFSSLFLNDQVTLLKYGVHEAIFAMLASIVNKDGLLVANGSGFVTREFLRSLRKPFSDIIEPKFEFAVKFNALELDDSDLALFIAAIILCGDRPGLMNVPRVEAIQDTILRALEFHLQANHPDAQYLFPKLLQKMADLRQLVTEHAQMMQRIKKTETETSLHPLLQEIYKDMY
Sequence of Bile acid receptor (Homo sapiens) (Q96RI1 whole entry, looked up): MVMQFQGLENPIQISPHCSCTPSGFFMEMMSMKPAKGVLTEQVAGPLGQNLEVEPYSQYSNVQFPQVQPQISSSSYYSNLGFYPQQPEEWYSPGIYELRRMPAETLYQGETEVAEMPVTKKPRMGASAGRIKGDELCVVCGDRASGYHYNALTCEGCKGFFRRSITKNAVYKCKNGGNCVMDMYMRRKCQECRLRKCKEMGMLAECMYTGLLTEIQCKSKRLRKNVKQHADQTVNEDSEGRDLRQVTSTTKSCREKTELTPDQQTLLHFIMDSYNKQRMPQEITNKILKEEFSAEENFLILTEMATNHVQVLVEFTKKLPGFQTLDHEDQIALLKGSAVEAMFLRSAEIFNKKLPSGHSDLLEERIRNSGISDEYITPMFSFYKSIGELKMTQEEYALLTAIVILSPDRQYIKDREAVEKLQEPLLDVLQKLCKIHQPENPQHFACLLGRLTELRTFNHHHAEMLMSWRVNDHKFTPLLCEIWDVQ
Sequence of Glucocorticoid receptor (Homo sapiens) (P04150 whole entry, looked up): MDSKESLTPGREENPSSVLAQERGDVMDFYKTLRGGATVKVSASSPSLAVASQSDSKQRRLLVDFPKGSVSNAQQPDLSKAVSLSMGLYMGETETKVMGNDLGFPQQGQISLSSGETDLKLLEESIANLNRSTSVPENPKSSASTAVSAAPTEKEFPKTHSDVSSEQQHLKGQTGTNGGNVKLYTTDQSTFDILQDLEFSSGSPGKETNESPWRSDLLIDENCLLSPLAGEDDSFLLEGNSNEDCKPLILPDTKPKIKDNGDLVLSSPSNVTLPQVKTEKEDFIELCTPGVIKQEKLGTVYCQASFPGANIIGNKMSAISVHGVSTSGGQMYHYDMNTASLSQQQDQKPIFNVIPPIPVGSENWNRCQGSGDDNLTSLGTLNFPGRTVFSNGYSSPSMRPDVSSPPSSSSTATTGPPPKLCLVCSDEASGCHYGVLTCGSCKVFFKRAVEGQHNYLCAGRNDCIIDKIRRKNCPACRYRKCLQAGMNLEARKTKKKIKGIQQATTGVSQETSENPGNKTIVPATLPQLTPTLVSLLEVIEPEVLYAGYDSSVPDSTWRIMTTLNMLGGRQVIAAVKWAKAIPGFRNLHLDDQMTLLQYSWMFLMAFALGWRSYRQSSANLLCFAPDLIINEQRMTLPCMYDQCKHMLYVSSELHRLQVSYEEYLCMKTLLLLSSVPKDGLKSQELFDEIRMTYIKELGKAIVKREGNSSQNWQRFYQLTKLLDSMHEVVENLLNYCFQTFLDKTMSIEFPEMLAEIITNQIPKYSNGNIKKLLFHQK
Sequence of Thyroid hormone receptor beta (Homo sapiens) (P10828 whole entry, looked up): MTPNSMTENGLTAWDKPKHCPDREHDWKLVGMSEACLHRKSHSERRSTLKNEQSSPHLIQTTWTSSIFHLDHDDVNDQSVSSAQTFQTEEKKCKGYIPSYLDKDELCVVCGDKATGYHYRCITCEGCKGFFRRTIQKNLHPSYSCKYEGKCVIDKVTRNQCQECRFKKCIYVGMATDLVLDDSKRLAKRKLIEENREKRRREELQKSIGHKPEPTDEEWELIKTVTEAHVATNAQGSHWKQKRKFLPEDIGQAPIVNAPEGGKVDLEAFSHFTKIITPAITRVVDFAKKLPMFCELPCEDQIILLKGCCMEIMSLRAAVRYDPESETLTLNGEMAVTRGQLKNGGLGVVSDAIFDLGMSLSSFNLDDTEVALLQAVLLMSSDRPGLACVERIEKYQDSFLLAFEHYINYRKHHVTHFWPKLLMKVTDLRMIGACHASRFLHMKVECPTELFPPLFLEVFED

For `C=Cc1ccccc1Cl`, the Potency result in assay [1], in assay [2], in assay [3], in assay [5], in [7] and in assay [9] was “inactive” throughout. In addition, the Potency result in [11] was “inactive”. Besides, the compound was classed as inactive in assay [4] and in assay [8]. In addition, the max response in [6] is -3.33%; in assay [12] it was -0.389% (inactive); in assay [13], 6.21% (inactive). Moreover, the activation in assay [10] is -1.19% (inactive).
For the compound `COC(=O)CCCCC(=O)OC`, the Potency result in [1], in [14], in assay [15], in assay [16], in assay [5] and in [7] was “inactive” each time. Besides, the Potency result in [18] and in [11] was “inactive” in each case. Further, the result in assay [4], in assay [17] and in [8] was inactive. Besides, the max response in [6] was 25.3% and -0.778%; in assay [12], -1.36% (inactive) and -1.93% (inactive) and -0.772% (inactive).
As for `CC(C)=CCCC(C)CCO` (stereo not drawn), the Potency result in assay [1], in [2], in assay [5], in assay [7] and in assay [9] was “inactive” in each case. For the same compound, the max response in [6] is 6.53% and 29.8%; in assay [12], -8.23% (inactive) and 0.206% (inactive); in assay [13], 0.805% (inactive) and -8.34% (inactive). Besides, the outcome in assay [17] was inactive. Besides, the activation in assay [10] is 0.223% (inactive) and -0.597% (inactive).
On to `NC1=NC(S)C2N=CN=C2N1` (stereo not drawn), for which the Potency result in assay [1], in [2] and in assay [18] was “inactive” in each case. The Potency in assay [15] is 15.8 µM (active); in [5], 7.08 µM (active); in assay [9], 33.5 µM (active); in [11], 66.8 µM (active). Also, in [8], the compound was called inactive. Moreover, the activation in [10] is 0.298% (inactive).
In the case of `CC1(C)CC(N=C=O)CC(C)(CN=C=O)C1` (stereo not drawn), the Potency in assay [19] is > 92 µM (inactive). For the same compound, the Potency result in assay [3], in assay [15] and in assay [9] was “inactive” each time. Moreover, the compound was classed as inactive in assay [4], in [17] and in assay [8]. The activation in assay [10] was -0.293% (inactive) and -0.0815% (inactive). Moreover, in assay [12], the max response was -1.83% (inactive) and -0.793% (inactive).
Consider `Clc1cc(Cl)c(Cl)c(Cl)c1Cl`, for which the Potency entry in assay [1], in assay [14], in assay [15], in assay [16], in assay [5] and in [9] was “inactive” each time. The Potency result in assay [11] is “inactive”. Further, the max response in [12] is -5.3% (inactive) and -0.232% (inactive); in [13], -16.4% (inactive) and -15.3% (inactive).
Take `ClCCCl`: the Potency entry in [1], in assay [2], in [3], in assay [14], in [5] and in assay [7] was “inactive” throughout. For the same compound, the Potency result in assay [9], in assay [18] and in assay [11] was “inactive” each time. For the same compound, the max response in assay [6] was -25.6% and 21.1%. For the same compound, in assay [17], the call was inactive. Moreover, the activation in assay [10] was -0.0783% (inactive) and -1.06% (inactive) and -1.29% (inactive).
In the case of `CCC(O)OC(O)CC` (stereo not drawn), the Potency in [19] is > 92 µM (inactive). In addition, the Potency result in assay [5], in assay [18] and in [11] was “inactive” in each case. For the same compound, the compound was classed as inactive in assay [17]. Moreover, the activation in [10] was 0.14% (inactive) [middle of 4 runs]. Moreover, the max response was -0.587% (inactive) [middle of 4 runs] in assay [12] and -2.73% (inactive) [middle of 4 runs] in [13].
As for `COc1ccc2nc(N)sc2c1`, the Potency entry in assay [1], in assay [14], in assay [15] and in [5] was “inactive” throughout. Also, the call in [8] was inactive. In addition, in [9], the Potency is 54.5 µM (active). The max response in assay [13] is 3.97% (inactive) and -4.38% (inactive).
For the compound `Clc1cc(Cl)c(Cl)cc1Cl`, the Potency in assay [19] was > 92 µM (inactive). Further, the Potency entry in assay [1], in [14], in assay [15], in assay [5], in assay [7] and in assay [9] was “inactive” each time. In addition, the max response in assay [6] is 10.3% and -6.5%; in assay [12] it was -0.154% (inactive) and -0.267% (inactive); in assay [13] it was 3.48% (inactive) and -4.31% (inactive). The compound was called inactive in assay [17] and in [8]. The activation in assay [10] was 0.515% (inactive) and -2% (inactive).
